Assay results reported in ChEMBL document CHEMBL1157539, “Thousands of chemical starting points for antimalarial lead identification” (Nature, 2010).

test system: Plasmodium falciparum; assay: GSK_TCMDC: Inhibition of Plasmodium falciparum 3D7 in whole red blood cells, using parasite LDH activity as an index of growth. Test compounds present at 2uM; type: functional

Structure (SMILES)	Inhibition [%]
CC(C)NCc1ccc(-c2ccc(CN3CCCC(c4ccccc4)C3)cc2)c(C(=O)NCC2CCCCC2)c1.O=C(O)C(F)(F)F (stereo not given)	97
Cl.O=C(/C=C/c1ccc(Cl)c(Cl)c1)N1CCC(CN2CCC(c3c[nH]c4ncccc34)CC2)CC1	84
CC1CN(c2ccnc3ccc(Sc4ccc(Oc5ccccc5)cc4)cc23)CC(C)N1.Cl (stereo not given)	100
Cl.c1ccc2c(Nc3ccc(OCCOCCOc4ccc(Nc5c6ccccc6nc6ccccc56)cc4)cc3)c3ccccc3nc2c1	100
CN=C(NC)c1cccc(NC(=O)C=Cc2ccc(C=CC(=O)Nc3cccc(C(=NC)NC)c3)cc2)c1.Cl	98
Cc1ccc2cc(NC(=O)CCCCCCCON3C(N)=NC(N)=NC34CCCCC4)ccc2n1.O=C(O)C(F)(F)F	98
CCOC(=O)c1ccc(-c2c(C(F)(F)F)noc2-c2cc(CC)c(OC)cc2O)o1	100
COc1ccc(Nc2ncc3c(-c4cccc(NC(=O)Cc5ccncc5)c4)c[nH]c3n2)cc1OC	99
Br.COc1ccc(CCCON2C(=N)N=C(N)NC2(C)C)cc1	95
CN(c1ccc(NC(=O)Nc2cc(C(F)(F)F)ccc2F)cc1)c1ccnc(NCCN2CCOCC2)n1.O=C(O)C(F)(F)F	97
CS(=O)(=O)Nc1ccc(-c2ccc3ccnc(N)c3c2)cc1.O=C(O)C(F)(F)F	85
O=C(NC1CC1)c1ccc(N2CCC(c3ccccc3)CC2)nc1.O=C(O)C(F)(F)F	93
Cl.N#Cc1ccc2c(c1)CCN(CCC1CCC(NC(=O)Nc3ccnc4ccccc34)CC1)C2 (stereo not given)	100
COc1cc2nc(NCc3ccc(S(N)(=O)=O)cc3)nc(Nc3ccc(Oc4ccccc4)cc3)c2cc1OC	100
COc1ccc(CCn2c(C3CCCCC3)nc3oc4ccccc4c(=O)c3c2=O)cc1	91
O=C(Nc1ccc(C(F)(F)F)cc1)c1ccc(NCCCN2CCCCCC2)c([N+](=O)[O-])c1	100
COc1cccc(CNC[C@@H](O)[C@H](Cc2ccccc2)NC(=O)c2cc(N3CCCC3=O)c3[nH]cc(C(C)C)c3c2)c1	96
COc1cccc(CNC(=O)NC2CCN(c3ccnc(Nc4ccc(F)cc4)n3)C2)c1 (stereo not given)	94
COc1cc2nc(Cl)nc(Nc3ccncc3)c2cc1OC.Cl	86
COc1ccc(C(=O)CCC(=O)N(Cc2ccc(-c3ccc(CNCCc4ccc(S(C)(=O)=O)cc4)cn3)cc2)Cc2ccc3c(c2)OCO3)cc1F.O=C(O)C(F)(F)F	95

Structure (SMILES)	Inhibition [%]
Cl.N=C(N)c1cc(Cl)cc(NC(=O)Nc2cc(Cl)cc(C(=N)N)c2)c1	92
Nc1nc(N)c2cc(S(=O)(=O)c3ccc4ccccc4c3)ccc2n1	95
FC(F)(F)c1cccnc1N1CCC(Nc2nc3cc(Cl)ccc3[nH]2)CC1	93
COc1ccc(N(c2nc(-c3cc(Cl)ccc3Cl)cs2)C2CCNC2)cc1.O=C(O)C(F)(F)F (stereo not given)	95
Br.Cc1cccc(OCCCCON2C(=N)N=C(N)NC2(C)C)c1C	97
CN1CCN(CCCNc2ncc3c(-c4ccc(NC(=O)Nc5cc(C(F)(F)F)ccc5F)c(F)c4)nn(C)c3n2)CC1.O=C(O)C(F)(F)F	98
c1ccc(CSC2=NNC(c3ccccn3)S2)cc1 (stereo not given)	80
CN1CCC(c2nc(N)no2)C1.O=C(O)C(=O)O (stereo not given)	95
COc1ccc2cc(-c3nc(-c4c(Cl)cccc4Cl)[nH]c3-c3ccnc(NCCCN4CCN(C)CC4)c3)ccc2c1.O=C(O)C(F)(F)F	98
O=C(O)C(F)(F)F.OCCC1CCN(Cc2ccc(-c3ccc(-c4nc5ccccc5[nH]4)cc3)cc2)CC1	99
Clc1ccc(Cc2nc3ccccc3[nH]2)cc1Cl	98
COc1ccc(Cn2c(SCc3ccc(C)cc3)nc3cc(OC)c(OC)cc3c2=N)cc1Cl	92
Brc1cc(CNCCCNc2nc3ccccc3[nH]2)sc1Br.Cl	100
CC(C)(C)OC(=O)NCc1ccc(Nc2nnc(-c3ccc(OCC(=O)NC[C@@H]4CC[C@H]5C[C@@H]4C5(C)C)c([N+](=O)[O-])c3)o2)cc1	94
Cc1cc2c(cc1C(F)(F)F)N(C(=O)Nc1cc(OCCN(C)C)cc(C(F)(F)F)c1)CC2.Cl	100
Clc1ccc2c(NN=Cc3cccnc3)ccnc2c1	100
Cl.c1ccc2cc(CNCCCN3CCN(CCCNCc4ccc5ccccc5c4)CC3)ccc2c1	100
Nc1c(Cl)cc(C(O)CNCCCCCOCCc2ccc3occc3c2)cc1Cl (stereo not given)	99
Cc1cc2cc(NC(=O)Nc3ccnc4ccccc34)ccc2n1C.Cl	90
Cc1cc(NCC(c2ccccc2)c2ccccc2)nc(NCc2ccc(C(F)(F)F)cc2)n1	100
